Screens (PubChem)
PV pol inh = inhibitors of poliovirus RNA polymerase binding and polymerization | poliovirus polymerase elongation, fluorescence polarization; active compounds read low | % elongation, % (compound at 16.7 µg/mL) | actives 0.66% (n = 150,000); in the data active = % elongation below about 90%
MenB inh = inhibitors of Mycobacterium tuberculosis MenB enzyme | P9WNP5 | MenB enzyme assay, absorbance read-out | inhibition, % (concentration not given with the values) | actives 0.43% (n = 100,000); in the data active = inhibition above about 21%, passing the limit was not always enough
MbtI inh = MbtI salicylate synthase inhibition; P9WFX0; purified MbtI enzyme, fluorescence intensity read-out; inhibition, % (no concentration beside the values); actives 0.89% (n = 100,000); AID 493033; in the data active = inhibition mostly above about 56%, no sharp cut-off; inactive = mostly below about 77%
Target sequence (P9WFX0 whole entry, looked up): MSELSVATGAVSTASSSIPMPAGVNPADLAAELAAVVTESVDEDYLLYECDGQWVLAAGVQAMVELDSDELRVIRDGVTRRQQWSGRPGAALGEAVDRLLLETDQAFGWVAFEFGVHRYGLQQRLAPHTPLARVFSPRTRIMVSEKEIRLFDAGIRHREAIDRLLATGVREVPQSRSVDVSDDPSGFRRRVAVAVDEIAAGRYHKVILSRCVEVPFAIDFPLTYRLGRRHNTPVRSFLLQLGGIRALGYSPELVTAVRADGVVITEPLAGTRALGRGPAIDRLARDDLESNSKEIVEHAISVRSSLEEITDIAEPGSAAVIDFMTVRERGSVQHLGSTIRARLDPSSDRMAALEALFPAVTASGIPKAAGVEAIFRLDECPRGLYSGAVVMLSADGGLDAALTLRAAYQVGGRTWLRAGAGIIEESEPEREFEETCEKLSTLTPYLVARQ
AID504770 = E. coli YBA685 growth inhibition, screen for V. cholerae RctB inhibitors; E. coli YBA685 rctB-dependent plasmid, OD600 growth, 3 h; active compounds read low; z-score (test concentration not listed); actives 0.27% (n = 130,000); AID 504770; in the data active = z-score below about -2, passing the limit was not always enough
Active calls of the source: *; x = not tested or not shown; ! = not confirmed by another sample. The list is not random: actives were taken first. Their share in the collection is about 1.4%.

SMILES	PV pol inh	MenB inh	MbtI inh	AID504770
CCN1CCC2(CC1)N=C(c1ccccc1)C(=S)N2	104	-23	77*	-1
O=C(/C=C/c1ccccc1)NCCSc1c[nH]c2ccccc12	x	x	x	-1.5
CCOC(=O)c1c(NC(=O)CSc2nc(-c3ccc(OC)cc3)cc(C(F)(F)F)n2)sc(C)c1C	86*	x	x	x
O=C(c1ccccc1O)N1CCOCC1	112	-7	x	0.85
O=C(Cn1c(SCCOc2ccccc2)nc2ccccc21)N1CCOCC1	81*	x	x	x
CCNc1nc(NCC)nc(N(C)N)n1	101	32*	-17	-0.35
CN(Cc1ccccc1)C(=O)CCc1nc(CN2CCN(C(=O)c3ccccc3)CC2)no1	102	10	1	-0.9
COc1ccccc1NC(CC(=O)c1ccccc1)C(=O)O (stereo not drawn)	106	-9	x	0.45
CC1CCCC(C)N1C(=O)c1ccccc1NS(=O)(=O)c1ccc(F)cc1 (stereo not drawn)	101	x	-6	-0.05
CCC(Sc1nc2ncccc2c(=O)n1-c1ccccc1)C(=O)Nc1ccc(OC)cc1 (stereo not drawn)	101	-20	9	-0.7
O=C(CCn1c(=O)oc2ccccc21)Sc1ccc(Cl)cc1Cl	87*	2	70*	1
CCNC(=S)NCc1ccc2c(c1)OCO2	106	-26	-9	-1.4
N#Cc1c(Cl)nc(Cl)c(Cl)c1Cl	76*	0	72	-3.5*
O=C(CCc1nc2ccccc2s1)OC1CCCCC1=O (stereo not drawn)	97	-7	0	0.05
CC(OC(=O)c1cc(Cl)c(O)c(Cl)c1)C(=O)N1CCCCC1 (stereo not drawn)	104	-21	-9	-0.5
c1ccc2sc(SN3CCOCC3)nc2c1	104	-3	84*	-0.5
Cc1cccn(Cc2c(Cl)cccc2Cl)c1=O	108	-11	11	0.05
O=C1C=CC(=O)N1c1ccc(C(F)(F)F)cc1	x	x	x	-1
Cc1ccc(-c2nc(CS(=O)(=O)CC(=O)N3CCc4ccccc43)c(C)o2)cc1	102	-15	-3	0.65
Cc1ccc(S(=O)(=O)/N=C2\C=C(Sc3ncn[nH]3)C(=O)c3ccccc32)cc1	102	-58	86*	1.5
CCN1CCN(CCNC(=O)C2CCC(Cn3c(=S)[nH]c4ccccc4c3=O)CC2)CC1 (stereo not drawn)	98	6	-8	-1.2
O=C(/C=C/S(=O)(=O)c1ccc(Br)cc1)c1ccc(F)cc1	x	x	x	-1.9
Cc1ccccc1Nc1nc(N)nc(COC(=O)Cc2c[nH]c3ccccc23)n1	108	-2	-9	0.2
COc1ccccc1NS(=O)(=O)c1ccc2oc(=S)n(CN(C)CCC#N)c2c1	85*	-18	5	-0.3
Cc1nc(C(F)(F)F)c(C(N)=O)s1	x	x	x	-1.5
SMILES	PV pol inh	MenB inh	MbtI inh	AID504770
COc1ccc(-c2nc3c(=O)n(C)c(=O)nc-3n(C)n2)cc1OC	x	x	-3	-0.25
O=C(OC/C=C/c1ccccc1)c1cccc(-n2cnnn2)c1	104	-20	-9	0.8
O=C1C2C3C=CC(C3)C2C(=O)N1CN1CCCCC1 (stereo not drawn)	103	-10	-5	-0.85
CCOC(=O)c1c(N)sc(N)c1C(=O)OCC	98	1	97*	-0.7
O=C(Nc1c2c(nn1-c1cccc(Cl)c1)CS(=O)C2)C1CCCC1 (stereo not drawn)	x	x	x	0.95
CCSc1nsc(NC(=O)Nc2cccc(F)c2)n1	102	15	20	-2.8*
Clc1nc(Cl)nc(NCCC2=CCCCC2)n1	78*	17	8	2
Cc1nn(C(C)CN)c(C)c1C (stereo not drawn)	101	34*	-3	1.9
S=c1[nH]c2ccc(Cl)cc2[nH]1	103	-23	82*	-0.55
CCOC(=O)/C=C(\C)Nc1ccc2cn[nH]c2c1	x	x	x	2.2
O=C(O)c1ccc2c(c1)ncn2C1CCCCC1	104	1	-6	0.8
Cc1nc2c3ccccc3nc(NNC(=O)CCC(=O)N3CCN(c4ccccc4)CC3)n2n1	85*	x	x	x
COC(=O)C(C)N(C#N)c1nc(C)cc(C)n1 (stereo not drawn)	x	x	-6	-0.2
CCC(C)Sc1n[nH]c(=S)s1 (stereo not drawn)	101	6	99*	-0.45
CC1(C)CC(=O)C=C(NCCc2ccccc2)C1	101	33*	24	1.6
CCCCNC(=O)CN1CCN(Cc2cccc(OCC)c2OC)CC1	88*	7	-6	0.35
C=CCNC(=O)Nc1c[nH]c2ccccc2c1=O	104	-1	90	-1.4
COC(=O)c1c(O)cc(=O)[nH]c1N	99	-24	-4	0.15
CN(C)c1nc(-c2ccccc2)[n+](C)s1	102	-25	32	-4*!
NCCN1CCCC1=O	105	28*	-3	1.6
O=C(Oc1cccc(Cl)c1Cl)c1ccncc1	4.0*	1	-2	-1.5
O=C1C2=C(Nc3ccccc3SC2c2ccccc2F)c2ccccc21 (stereo not drawn)	101	-71	17	0
O=C(NCc1cccc(Cl)c1)c1nc2c(nnn2Cc2ccccc2)c(=O)[nH]1	102	-31	-3	0.1
COC(=O)c1sc(=S)n(-c2cccc(OC)c2)c1N	97	-15	96*	-0.8
N#Cc1cccc(NC(=S)NC(=O)c2cccs2)c1	104	-38	-2	2.2
SMILES	PV pol inh	MenB inh	MbtI inh	AID504770
COc1ccc2c(c1)Cc1sc(NC(=O)c3ccccc3C)nc1-2	83*	x	x	x
CC(C)(C)Nc1nc2c(s1)CCCC2	101	9	78*	-0.75
Cc1cc(=O)oc2cc(OCC(=O)Oc3ccc4c(c3)OCO4)ccc12	83*	0	73	-0.15
CCOc1ccccc1-c1n[nH]c(=S)n1N	83*	-7	90	-0.2
O=C(COC(=O)c1ccccc1NCc1ccco1)c1ccc2[nH]c(=O)[nH]c2c1	44*	1	-196	0.9
O=C1NC(=S)S/C1=C\c1ccccc1C(F)(F)F	x	x	x	2.8
Cc1c(C(=O)N2CCCC2)oc2c1-c1nn(CC(=O)NCCCOC(C)C)cc1CC2	47*	x	x	x
CCC(=O)NC(=S)c1c(C)nc2sccn12	57*	-222	15	-0.65
CC(C)(C)c1cc(O)c(O)c(Br)c1	98	23	101*	0.1
CC1C(=O)NN=C1C(=O)N/N=C/c1ccc(OC(=O)c2ccco2)cc1 (stereo not drawn)	99	-7	-4	-0.95
CCOC(=O)c1cccc2c3c([nH]c12)C(C(=O)OCC)CCC3 (stereo not drawn)	x	x	18	1.1
O=C(O)Cn1cc(C=C2C(=O)NC(=S)NC2=O)c2ccccc21	102	-55	100*	0
COc1ccc(/C=C2\SC(=O)NC2=S)cc1OC	90	-65	64*	1.5
C[C@@H]1NCCc2cc(O)c(O)cc21	101	2	76*	x
Cc1sc(Nc2ccccc2)nc1-c1ccccc1	101	-7	-2	0.5
CCOC(=O)c1nnn(-c2nonc2-n2cccc2)c1C	101	-16	-12	-0.85
CCn1nnc(NC(=O)Cc2ccccc2)n1	108	-7	x	0.6
Cc1ccc2nc3sc(C(=O)O)c(N)c3cc2c1	103	-41	46	0.15
CCOc1ccc(S(=O)(=O)NCCC(=O)N=c2sc3ccccc3n2C)cc1	105	-26	-9	1.8
